Bioassay records (PubChem)
An excerpt weighted towards active compounds, which were near 2.4% of everything screened.
D2 ag-1: human D2 receptor agonism in beta-arrestin assay. P14416. DiscoveRx PathHunter D2 beta-arrestin, luminescence, 90 min; 100% = 57 uM dopamine signal. activation, % (no concentration beside the values). hit rate 0.084% among 360,000; in the data active = activation above about 40%; inconclusive = between about 15% and that limit
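DiscoveRx PathHunter D2 beta-arrestin cells (2,100/well) attached overnight, then compound-stimulated 90 min at 37 C in HBSS/10 mM HEPES/0.1% Tween-20 buffer; beta-galactosidase complementation read by luminescence after 1 h at ambient temperature. Dopamine 57 uM final (EC100) as control.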
D2 PAM-1: D2 dopamine receptor (human) potentiation | P14416 | HEK293 T-REx D2, calcium flux, EC20 dopamine potentiation | potentiation, % at 10 µM | hit rate 0.34% among 340,000 | AID 485347;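 active = potentiation over 3 SD above the plate norm, cut at about 30% in these data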
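Primary screen. Calcium kinetics in induced HEK293 T-REx D2 cells: compound pre-addition 180 s, EC20 dopamine, 180 s more.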
D2 PAM-2: human D2 receptor positive allosteric modulation. AID 624464. hit rate 0.23% among 360,000. potentiation, % (test concentration not listed). P14416. DiscoveRx D2 beta-arrestin cells, luminescence, 90 min; 100% = 57 uM dopamine signal; in the data active = potentiation above about 50%; inconclusive = mostly about 30% to 49%
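PathHunter beta-arrestin assay in DiscoveRx D2 cells. Compounds were added with an EC20 of dopamine (50 nM final) for 90 min at 37 deg C. Luminescence was read 1 h after detection reagent, with 57 uM dopamine as the EC100 control.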
D2 antag: antagonists of human D2 dopamine receptor; P14416; HEK293 TREx D2 cells, calcium flux, dopamine EC80; inhibition, % at 10 µM; hit rate 2% among 340,000; in the data active = inhibition above about 30%; inactive = below that, where a call was filed
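Dopamine at EC80 is the agonist stimulus; test compounds precede it by 180 s. Calcium flux read kinetically in a force-coupled, inducible HEK293 T-REx D2 cell line.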
D2 ag-2: D2 dopamine receptor (human) agonism. P14416. HEK293 T-REx D2 cells, calcium flux agonist mode. activation, % at 2 µM. hit rate 0.53% among 340,000;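 active = activation over 3 SD above normal in the single-dose calcium agonist read, cut at about 30% in these data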
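Agonism is scored from calcium flux in a force-coupled, inducible HEK293 cell line expressing D2, read kinetically for 180 s after compound addition against dopamine controls.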
D3 ag: activates human D3 dopamine receptor beta-arrestin recruitment | shares compounds with D2 ag-2 | DiscoveRx D3 beta-arrestin cells, luminescence, 90 min | Potency, µM (top dose mostly 76.9 µM), actives largely listed as activators | hit rate 4% among 2,300 | AID 720506; note: nearly all actives have a fitted effect of over 70% in size
Target sequence (P35462 whole entry, looked up): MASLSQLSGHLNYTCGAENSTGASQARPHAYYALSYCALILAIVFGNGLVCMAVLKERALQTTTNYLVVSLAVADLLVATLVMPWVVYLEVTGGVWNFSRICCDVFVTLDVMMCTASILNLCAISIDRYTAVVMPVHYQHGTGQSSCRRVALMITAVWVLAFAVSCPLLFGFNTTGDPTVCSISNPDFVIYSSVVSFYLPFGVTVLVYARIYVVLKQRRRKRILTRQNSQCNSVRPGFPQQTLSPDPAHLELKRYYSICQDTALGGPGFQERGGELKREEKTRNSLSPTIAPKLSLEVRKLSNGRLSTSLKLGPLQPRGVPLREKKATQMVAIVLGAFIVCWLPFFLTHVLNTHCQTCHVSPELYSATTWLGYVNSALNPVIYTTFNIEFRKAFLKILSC
D2 ag-3: activates human D2 dopamine receptor in D3 counterscreen | shares compounds with D2 ag-2 | DiscoveRx PathHunter D2 beta-arrestin, luminescence, 90 min; response scale: percent relative to full dopamine signal | Potency, µM (top dose mostly 76.9 µM), hits mostly activators | hit rate 5.9% among 2,300; note: nearly all actives have a fitted effect of over 70% in size
Hits are given with their value; ! = not active in a repeat. Unless noted, calls come from the whole dose curve; as a rule, active = well fitted activation curve with a large enough effect; inconclusive = small, poorly fitted or top-dose-only effect; inactive = flat fitted curve, though single readings scatter.

What do the screens show for `COc1cccc(OC)c1OC(=O)C1CC(=O)N(c2ccc3c(c2)OCCO3)C1` (stereo not drawn)?
D2 ag-1: inactive; D2 PAM-2: inactive

How did O=C(N/C=C/n1cnc2cc(C(F)(F)F)ccc21)c1ccc(F)cc1 do in these assays?
D2 ag-1: inactive; D2 PAM-2: inactive

How did CCOc1ccc(CNC(=O)C2CCCN(S(=O)(=O)N3CCC(C)CC3)C2)cc1OC (stereo not drawn) do in these assays?
D2 ag-1: inactive; D2 PAM-2: inactive

How did Cc1ccc(-c2cc(-c3ccc4c(c3)NC(=O)CO4)nc3c2COc2ccccc2-3)cc1 do in these assays?
D2 PAM-1: inactive; D2 ag-2: inactive

Results for COc1ccc(S(=O)(=O)N2CCC(n3c(C(F)(F)F)nc4cccnc43)CC2)cc1OC ?
D2 ag-2: inactive

What do the screens show for `Cc1c(OCC(=O)N[C@@H](Cc2ccccc2)C(=O)O)ccc2c3c(c(=O)oc12)CCC3`?
D2 ag-1: inactive; D2 PAM-1: inactive; D2 PAM-2: inactive; D2 antag: inactive; D2 ag-2: inactive

Results for Cc1cc(C(=O)O[C@H]2[C@H](Cc3ccccc3)NS(=O)(=O)[C@H]3C[C@@H]4C=C[C@]23O4)ccc1[N+](=O)[O-] ?
D2 ag-1: inactive; D2 PAM-1: inactive; D2 PAM-2: inactive; D2 antag: inactive; D2 ag-2: inactive; D3 ag: inactive; D2 ag-3: inactive

How did CC(NCc1ccccc1)C1COc2ccccc2O1 (stereo not drawn) do in these assays?
D2 ag-1: inactive; D2 PAM-1: inactive; D2 PAM-2: inactive; D2 antag: inactive; D2 ag-2: 38; D3 ag: inactive; D2 ag-3: inactive

How did S=C(NCCCc1ccccc1)NC1CCCCC1 do in these assays?
D2 ag-1: inactive; D2 PAM-1: inactive; D2 PAM-2: inactive; D2 antag: inactive; D2 ag-2: 37; D3 ag: inactive; D2 ag-3: inactive

How did COc1cc(NC(=O)CCCn2c(=O)oc3ccccc32)cc(OC)c1 do in these assays?
D2 ag-1: inactive; D2 PAM-2: inactive

What do the screens show for `Cc1cccc(C(=O)NC(=S)NNC(=O)c2ccc(Cl)cc2)c1`?
D2 ag-1: inactive; D2 PAM-1: inactive; D2 PAM-2: inactive; D2 antag: inactive; D2 ag-2: 75; D3 ag: inactive; D2 ag-3: inactive

What do the screens show for `COc1ccc2cc3cc(C(=O)NCCN4CCc5ccccc5C4)sc3nc2c1`?
D2 ag-1: inactive; D2 PAM-1: inactive; D2 PAM-2: inactive; D2 antag: inactive; D2 ag-2: 72.1; D3 ag: inactive; D2 ag-3: inconclusive

Results for O=C(c1cc(-c2ccco2)on1)N1CCN(c2ccccc2)CC1 ?
D2 ag-1: inactive; D2 PAM-1: inactive; D2 PAM-2: inactive; D2 antag: inactive; D2 ag-2: 45.3; D3 ag: inactive; D2 ag-3: inactive

How did CC(=O)N1c2ccc(S(=O)(=O)NCC3CCC(C(=O)Nc4cccc(C)n4)CC3)cc2CC1C (stereo not drawn) do in these assays?
D2 ag-1: inactive; D2 PAM-1: inactive; D2 PAM-2: inactive; D2 antag: inactive; D2 ag-2: inactive

Results for CCN(CC)CC(C)CNC(=O)CN1C(=O)CSc2ccc(S(=O)(=O)N3CCOCC3)cc21 (stereo not drawn) ?
D2 ag-1: inactive; D2 PAM-1: inactive; D2 PAM-2: inactive; D2 antag: inactive; D2 ag-2: 54.3!; D3 ag: inactive; D2 ag-3: inactive

What do the screens show for `COc1cc(OC)c(NC(=O)Nc2nnc(N(C)C3CCCCC3)s2)cc1Cl`?
D2 PAM-1: inactive

How did CC(OC(=O)CC1Sc2ccccc2NC1=O)C(=O)N(C)Cc1ccccc1 (stereo not drawn) do in these assays?
D2 ag-1: inactive; D2 PAM-2: inactive

How did CC1CCN(CCOCCOc2ccc(Br)cc2Cl)CC1 do in these assays?
D2 ag-1: inactive; D2 PAM-2: inactive

How did CC(=O)c1ccc(NC(=O)CN2CCN(c3ncccn3)CC2)cc1 do in these assays?
D2 ag-1: 47; D2 PAM-1: inactive; D2 PAM-2: inactive; D2 antag: 77; D2 ag-2: 74; D3 ag: inconclusive; D2 ag-3: inconclusive

What do the screens show for `COC(=O)c1ccc(NC(=O)CSCc2ccccc2)cc1`?
D2 ag-1: inactive; D2 PAM-1: inactive; D2 PAM-2: inactive; D2 antag: inactive; D2 ag-2: inactive

Results for CN(C)S(=O)(=O)c1ccc2c(c1)N(CC(=O)NCc1cccc(Br)c1)C(=O)CS2 ?
D2 PAM-1: inactive; D2 ag-2: inactive

Results for Cc1[nH]n(-c2ccc(F)cc2)c(=O)c1/C=N/c1sc2c(c1C#N)CCCC2 ?
D2 ag-1: inactive; D2 PAM-1: inactive; D2 PAM-2: inactive; D2 antag: inactive; D2 ag-2: 53.1; D3 ag: inconclusive; D2 ag-3: inactive

How did CCN(CC)c1ccc(NC(=S)NC(=O)Cc2ccccc2)cc1 do in these assays?
D2 ag-1: inactive; D2 PAM-1: inactive; D2 PAM-2: inactive; D2 antag: 77.2; D2 ag-2: 73.2; D3 ag: inactive; D2 ag-3: inactive

What do the screens show for `CCOc1ccccc1NC(=O)c1c(C)cc(C)nc1SCC(=O)c1cccc(OC)c1`?
D2 PAM-1: inactive

How did O=C(CN1CCN(c2ccccn2)CC1)Nc1cccc(S(=O)(=O)N2CCCC2)c1 do in these assays?
D2 ag-1: inactive; D2 PAM-1: inactive; D2 PAM-2: inactive; D2 antag: 60; D2 ag-2: 60; D3 ag: inconclusive; D2 ag-3: 28µM

Results for C=C(C)C1CC=C(CN2CCC(C(=O)OCC)CC2)CC1 (stereo not drawn) ?
D2 ag-1: inactive; D2 PAM-1: inactive; D2 PAM-2: inactive; D2 antag: 72; D2 ag-2: 60; D3 ag: inactive; D2 ag-3: inactive

How did COCCN(C(=O)C1=COCCO1)c1c(N)n(Cc2ccccc2)c(=O)[nH]c1=O do in these assays?
D2 ag-1: inactive; D2 PAM-1: inactive; D2 PAM-2: inactive; D2 antag: inactive; D2 ag-2: inactive
